From PubChem BioAssay
GALC G270D act: enhancers of human galactocerebrosidase G270D mutant activity in cells; P54803; 145M-Twi-hGALC-G270D cells, HMU-beta-Gal fluorescence, 48 h; Potency, µM (top dose mostly 57.5 µM), actives largely listed as activators; 0.1% of 45,000 active; AID 1159614; further: nearly all actives have a fitted effect of over 65% in size
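qHTS, 1536-well; 145M-Twi-hGALC-G270D cells (WT line also made) in DMEM/F12 + 10% FBS; compound incubation on live cells; HMU-β-gal 0.1 mM final, pH 5.2, NaTC; carbonate stop; fluorescence increase = enhanced residual activity.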
B2AR arrestin ag: beta-arrestin recruitment by human beta2-adrenergic receptor ligands; AID 1347077; HTLA Tango cells, beta-arrestin recruitment, luciferase luminescence, 18 h; 44,000 tested, under 10 active; Potency, µM (series often up to 46.1 µM), most hits filed as activators
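Tango cell line, 1% FBS DMEM; cpd titration up to 46 microM; 18 hr, 37 degrees C, 5% CO2. Luciferin/ATP substrate mix added, 15 min RT, luminescence. %Activity, CRC fitting, curve-class categorization.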
NTMT1 inhibitor: blocks human N-terminal methyltransferase 1 activity; 2.5% of 59,000 active; NTMT1 MTase-Glo SAH luminescence, purified enzyme; Potency, µM (doses to about 114 µM), most hits filed as inhibitors; AID 1645870; further: nearly all actives have a fitted effect of over 65% in size
GALK inhibitor: GALK (human) enzyme inhibition; 44,000 tested, under 10 active; AID 1347072; recombinant GALK, Kinase-Glo ATP luminescence, 1 h; Potency, µM (top dose mostly 57.5 µM), hits mostly inhibitors
Target sequence (P51570 whole entry, looked up): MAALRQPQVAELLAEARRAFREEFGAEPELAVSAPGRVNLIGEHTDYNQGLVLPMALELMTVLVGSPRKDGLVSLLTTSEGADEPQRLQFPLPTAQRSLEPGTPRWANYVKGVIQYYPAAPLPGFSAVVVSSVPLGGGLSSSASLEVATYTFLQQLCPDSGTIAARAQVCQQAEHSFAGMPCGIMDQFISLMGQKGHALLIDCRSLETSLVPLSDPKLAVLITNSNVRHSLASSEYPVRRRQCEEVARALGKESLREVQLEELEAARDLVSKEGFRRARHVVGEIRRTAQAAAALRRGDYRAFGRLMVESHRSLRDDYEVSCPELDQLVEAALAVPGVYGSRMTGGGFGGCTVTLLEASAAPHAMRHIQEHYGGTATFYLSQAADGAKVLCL
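Luminescent ATP-depletion readout (Kinase-Glo Plus, 10 min) after 1 h RT reaction of 5 nM GALK, 35 uM ATP, 100 uM galactose, pH 8.0 HEPES buffer. Decreased kinase activity scored as inhibition.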
DRV1 agonist: activates human resolvin D1 receptor GPR32. AID 1346428. O75388. CHO-K1 GPR32 beta-arrestin PathHunter luminescence, 90 min; zero percent set by DMSO-only wells. 2.5% of 48,000 active. activation, % at 76.9 µM;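 active means activation of at least 60% and not above a set upper limit, about 1 call in 100 departs from these limits; inconclusive means activation of 40% to 60%, or above that upper limit; inactive means activation under 40%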
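Engineered CHO-K1 line co-expressing GPR32-ProLink and EA-beta-arrestin. Compound treatment lasted 90 min at 37 °C. Luminescence was recorded after 1 h with substrate at ambient temperature, relative to DMSO basal wells.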
Each line names hits and unclear results; the compound was inactive in the other large screens; ! = not confirmed by another sample. Rows were chosen to be rich in hits. Some 3.6% of all compounds tested hit in one or more screens of this group. Unless noted, the call rests on the fitted dose curve; in most records, active means well fitted curve in the direction sought with a large enough effect; inconclusive means small, poorly fitted or top-dose-only effect, or another doubt; inactive means no such curve, though single readings can be large; an effect the other way counts as inactive or inconclusive.

COc1ccccc1NC(=O)CSc1nnc(N)s1	none
Cc1ccc(Cl)cc1-n1ncc2c(N3CCN(Cc4ccccc4)CC3)ncnc21	DRV1 agonist 85
Cc1ccc(CNC(=O)c2sc3nc(-c4ccc(F)cc4)ccc3c2N)cc1	DRV1 agonist 96
CCOc1ccccc1C(=O)Nc1ccc2nc(N(CC)CC)cc(C)c2c1	none
CC(=O)Nc1cccc(NC(=O)Cc2csc(COc3cccc(C)c3)n2)c1	DRV1 agonist 69
CCOC(=O)c1c(N)n(-c2ccccc2CC)c2nc3ccccc3nc12	GALC G270D act inconclusive
CC(CNC(=O)c1cnn(-c2ccc(F)cc2)c1-n1cccc1)c1ccccc1 (stereo not given)	NTMT1 inhibitor 79.4µM
COc1ccc(/C=C\c2cc(OC)c(OC)c(OC)c2)cc1O	none (no result: GALC G270D act, B2AR arrestin ag, GALK inhibitor, DRV1 agonist)
CC(=O)Nc1sc2c(c1-c1ccc(N3CCN(C(C)=O)CC3)nc1)CCNC2	none (no result: GALC G270D act, B2AR arrestin ag, GALK inhibitor, DRV1 agonist)
CC[C@]1(O)CC2CN(CCc3c([nH]c4ccccc34)[C@@](C(=O)OC)(c3cc4c(cc3OC)N(C)[C@H]3[C@@](O)(C(=O)OC)[C@H](OC(C)=O)[C@]5(CC)C=CCN6CC[C@]43[C@@H]65)C2)C1 (stereo not given in full)	NTMT1 inhibitor 45µM! (no result: GALC G270D act, B2AR arrestin ag, GALK inhibitor, DRV1 agonist)
CC(C)C(CO)Nc1nc(Nc2ccc(C(=O)O)c(Cl)c2)c2ncn(C(C)C)c2n1 (stereo not given)	none (no result: GALC G270D act, B2AR arrestin ag, GALK inhibitor, DRV1 agonist)
CCCCCC1CCC(C(=O)Nc2ccc(S(=O)(=O)Nc3nccs3)cc2)CC1 (stereo not given)	none (no result: GALC G270D act, B2AR arrestin ag, GALK inhibitor, DRV1 agonist)
CCC1CCc2nc3sc(C(=O)Nc4ccc(C)cc4C)c(N)c3cc2C1 (stereo not given)	DRV1 agonist 69
CCOc1cc(F)c(CCNC(=O)c2cc3sccc3n2Cc2ccccc2)cc1OCC	none (no result: GALC G270D act, B2AR arrestin ag, GALK inhibitor, DRV1 agonist)
COc1ccc(Cn2c(C(=O)O)c(CNCc3ccc(C)o3)c3ccc(OC)cc32)cc1	DRV1 agonist 74.6
CCN(CC)c1cc(C)c2cc(NC(=O)c3cccc(OC)c3OC)ccc2n1	DRV1 agonist 95
C[Se]CCC(N)C(=O)O (stereo not given)	NTMT1 inhibitor 16µM! (no result: GALC G270D act, B2AR arrestin ag, GALK inhibitor, DRV1 agonist)
CC(O)(C(=O)C1CC1(CO)COC1OC(CO)C(O)C(O)C1O)C1C(O)CC2C3CC=C4CC(O)CC(O)C4(C)C3C(O)CC21C (stereo not given)	none (no result: GALC G270D act, B2AR arrestin ag, GALK inhibitor, DRV1 agonist)
Cc1cc(NC(=O)Nc2nnc(C3CCCCC3)s2)ccc1F	none (no result: GALC G270D act, B2AR arrestin ag, GALK inhibitor, DRV1 agonist)
COc1ccc(-c2nc(SCC(=O)c3ccc(Br)cc3)n[nH]2)cc1	DRV1 agonist 113.9
O=C(Nc1ccc(Cl)c(S(=O)(=O)N2CCOCC2)c1)c1ccc(S(=O)(=O)N2CCOCC2)cc1	none (no result: GALC G270D act, B2AR arrestin ag, GALK inhibitor, DRV1 agonist)
CC(=O)c1cccc(NC(=O)CN2C(=O)c3ccccc3Sc3ncccc32)c1	DRV1 agonist 72
CC1=C(C(=O)Nc2nc3ccccc3s2)C2(CCCC2)N=C(Nc2nc3ccccc3o2)N1	none (no result: GALC G270D act, B2AR arrestin ag, GALK inhibitor, DRV1 agonist)
COc1ccc(NC(=O)c2sc3nc4c(cc3c2N)CN(Cc2ccccc2)CC4)cc1	NTMT1 inhibitor inconclusive
COc1cccc(-c2ccc3c(N)c(C(=O)c4ccc(F)cc4)sc3n2)c1	none
Cc1ccc(/C=C/C(=O)Nc2ccc(S(N)(=O)=O)cc2)o1	NTMT1 inhibitor inconclusive
Cc1ccc(C(C)C)cc2c(C)ccc1-2	none (no result: B2AR arrestin ag, GALK inhibitor)
CNCC[C@H](Oc1cccc2ccccc12)c1cccs1	NTMT1 inhibitor inconclusive, DRV1 agonist 99 (no result: B2AR arrestin ag, GALK inhibitor)
Cn1nnnc1Sc1ncnc2scc(-c3ccc4c(c3)OCO4)c12	NTMT1 inhibitor 89µM (no result: GALC G270D act, B2AR arrestin ag, GALK inhibitor, DRV1 agonist)
O=C1Nc2ccc(C(=O)c3ccco3)cc2/C1=C/c1cc(Cl)c(O)c(Cl)c1	NTMT1 inhibitor 4µM (no result: GALC G270D act, B2AR arrestin ag, GALK inhibitor, DRV1 agonist)
COc1ccc2c(c1)c(C1=C(c3c[nH]c4ccccc34)C(=O)NC1=O)cn2CCCN(C)C	NTMT1 inhibitor 14.1µM (no result: GALC G270D act, B2AR arrestin ag, GALK inhibitor, DRV1 agonist)
CC(C)C(=O)Nc1cccc(C(=O)Nc2nnc(CC(C)(C)C)s2)c1	DRV1 agonist 62
CCc1ccccc1-n1c(N)c(C(=O)OC)c2nc3ccccc3nc21	GALC G270D act 25µM
C=C1C(=O)O[C@@H]2C[C@H](C)C3=CC(=O)[C@H](O)[C@@]3(C)C[C@H]12	none (no result: GALC G270D act, B2AR arrestin ag, GALK inhibitor, DRV1 agonist)
CC1(C)C[C@H](O)C[C@@]2(C)OC(=O)C=C12	none (no result: GALC G270D act, B2AR arrestin ag, GALK inhibitor, DRV1 agonist)
